Experimental data: PubChem BioAssay AID504582 (Broad Institute, 2011)
About 2,300 (0.68%) of roughly 340,000 compounds were called active. What follows is part of a selection rich in actives, with near analogues and random picks from the rest. A number with no mark means an inactive call. Rule as the data show it: active = growth rescue above about 28% (passing the limit was not always enough); inconclusive = no clear call, values can overlap the other calls.

Experiment: rescue of yeast from PfHsp40 toxicity, primary screen, S. cerevisiae, ATP luminescence (AID 504582);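 also: yeast W303a lacking pdr1 and pdr3 grown in galactose medium; growth measured after three days at 30 °C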
Conditions: S. cerevisiae expressing PfHsp40, growth rescue, at 12.5 µM, hits give high values

Q: Which growth rescue does the source give for `O=C(c1ccc(-c2ccccc2)cc1)C1CCCN(C(=O)c2cncs2)C1` (stereo unspecified) here?
A: 373% (active)

Q: For `COc1ccc2c(c1)CCc1c(C(=O)N3CCCC3)noc1-2`, which growth rescue is on record?
A: 0.772%

Q: For `CCOC(=O)C(C)Oc1cccc2c(=O)n(CC(=O)NCCc3ccc(OC)c(OC)c3)ccc12` (stereo unspecified), which growth rescue is on record?
A: 0.594%

Q: Which growth rescue does the source give for `CC(=O)C(C)n1cnc2scc(-c3ccc(C)cc3)c2c1=O` (stereo unspecified) here?
A: 0.285%

Q: For `O=S(=O)(NC1CC2CCC1C2)c1ccc(Cl)cc1` (stereo unspecified), which growth rescue is on record?
A: 74.5% (active)

Q: For `COc1ccc(OC)c(NC(=O)c2ccc3c(c2)C(=O)N(c2ccc(OC(C)=O)cc2)C3=O)c1`, which growth rescue is on record?
A: -0.414%

Q: With `COc1ccc(C(=O)Nc2ccccc2C(=O)N/N=C/c2ccc(O)c(OC)c2)cc1` as the compound, how does the growth rescue read?
A: 40.9% (active)

Q: With `CSc1sc(C(=O)NC(=O)NCc2cccnc2)c(C)c1-c1ccon1` as the compound, how does the growth rescue read?
A: -0.426%

Q: With `O=C(NCCCn1ccnc1)c1cc(-c2ccccc2)on1` as the compound, how does the growth rescue read?
A: -0.876%

Q: With `Cc1ccc(C)c2[nH]c(=O)c(CN(Cc3cccnc3)C(=S)NCc3ccco3)cc12` as the compound, how does the growth rescue read?
A: 0.529%

Q: With `CCOc1ccc(NC(=O)C2CCN(C(=O)N3CCOc4ccccc43)CC2)cc1` as the compound, how does the growth rescue read?
A: 2.49%

Q: With `O=C(NCCN1CCOCC1)c1cc(Sc2cccc(Cl)c2)nc2ccccc12` as the compound, how does the growth rescue read?
A: 1.79%

Q: For `CCOC(=O)C(C)n1cnc2scc(-c3ccc(C)c(C)c3)c2c1=O` (stereo unspecified), which growth rescue is on record?
A: 4.82%

Q: With `CC(C)CN(CC(C)C)C(=O)CN1c2cccc3cccc(c23)S1(=O)=O` as the compound, how does the growth rescue read?
A: 29.2% (active)

Q: For `CC(C)(CNC(=O)c1ccc(Cl)c(S(=O)(=O)N2CCc3ccccc3C2)c1)N1CCOCC1`, which growth rescue is on record?
A: -1.18%

Q: Which growth rescue does the source give for `Cc1ccc(Cc2cncc(O)c2)cc1S(=O)(=O)O` here?
A: -2.67%

Q: With `Cc1ccc(-c2nc(CSCC(=O)NC3CCN(Cc4ccccc4)CC3)c(C)o2)cc1` as the compound, how does the growth rescue read?
A: 0.251%

Q: Which growth rescue does the source give for `O=C(CCc1nnc2ccc(NCCCN3CCCC3=O)nn12)NCc1ccccc1Cl` here?
A: -0.483%

Q: With `CCOC(=O)CCNC(=O)N1CCCC(C(=O)c2ccccc2SC)C1` (stereo unspecified) as the compound, how does the growth rescue read?
A: -0.934%

Q: Which growth rescue does the source give for `COc1ccc(N2CCN(c3ccc([N+](=O)[O-])cc3Cl)CC2)cc1` here?
A: -0.626%

Q: For `Cc1ccc(-n2c(C)nnc2SCC(=O)NC2CC2)cc1`, which growth rescue is on record?
A: 0.655%

Q: For `O=C(OCc1ccc(-c2ccccc2)cc1)c1cccc(O)c1`, which growth rescue is on record?
A: 179% (active)

Q: With `COc1ccc(CCNS(=O)(=O)c2cccc3cccnc23)cc1OC` as the compound, how does the growth rescue read?
A: 0.122%

Q: With `OC(COc1ccc(F)cc1Cl)CN1CCc2ccccc2C1` (stereo unspecified) as the compound, how does the growth rescue read?
A: 0.0845%

Q: With `Clc1ccccc1-c1cc(COc2ccc3ccccc3c2)no1` as the compound, how does the growth rescue read?
A: -0.819%

Q: With `NS(=O)(=O)c1ccc(CNC(=S)NC(=O)c2ccco2)cc1` as the compound, how does the growth rescue read?
A: 0.284%

Q: With `O=C(CSc1ccc(-c2ccccn2)nn1)Nc1ccccc1` as the compound, how does the growth rescue read?
A: 379% (active)

Q: With `CCc1ccc(NC(=O)N[C@H](C(=O)O)C(C)CC)cc1` (stereo partly specified) as the compound, how does the growth rescue read?
A: -0.138%

Q: For `CCc1ccc(NC(=O)c2ccc(Cn3cc([N+](=O)[O-])cn3)cc2)cc1`, which growth rescue is on record?
A: -0.255%

Q: For `COc1ccc(NC(=O)CSc2nc3ccccc3c(=O)n2C)cc1`, which growth rescue is on record?
A: -2.46%

Q: For `COc1ccc(C(=O)NC2CC2)cc1OC1CCN(Cc2cnn(C)c2)CC1`, which growth rescue is on record?
A: -0.458%

Q: Which growth rescue does the source give for `CCCC(C(=O)n1nc(C)cc1C)C(NS(=O)(=O)c1ccc(C)cc1)c1ccccc1` (stereo unspecified) here?
A: 5.61%

Q: Which growth rescue does the source give for `COc1ccc2sc(-c3ccc(S(C)(=O)=O)cc3)c(C#Cc3cncn3C)c2c1` here?
A: -1.56%

Q: Which growth rescue does the source give for `CC(C)(C)NC(=O)C(c1ccc(Cl)cc1)N(CCO)C(=O)c1snc(C(N)=O)c1N` (stereo unspecified) here?
A: -0.519%

Q: Which growth rescue does the source give for `CCN(CC)c1ccc(/C=N/NC(=O)c2cnccn2)c(O)c1` here?
A: 77.4% (active)

Q: For `CCN1CCN(C(=O)CN(C)S(=O)(=O)c2ccc3ccccc3c2)CC1`, which growth rescue is on record?
A: -0.824%

Q: Which growth rescue does the source give for `CCOC(=O)C1CCCN(C(=O)CN(c2ccc(OC)cc2)S(=O)(=O)c2c(C)noc2C)C1` (stereo unspecified) here?
A: 0.46%

Q: Which growth rescue does the source give for `CC(=O)/C(=N\Nc1ccc(Cl)cc1Cl)Sc1cccc2cccnc12` here?
A: 67.7% (active)

Q: With `COc1ccnc(Oc2ccccc2)c1-c1ncn[nH]1` as the compound, how does the growth rescue read?
A: -2.24%

Q: For `N#CCc1ccc(NC(=O)c2ccccc2C(=O)Nc2ccc(CC#N)cc2)cc1`, which growth rescue is on record?
A: -0.068%

Q: For `Cn1ccc(=Nc2ccc(NC(=O)c3ccc(N=c4ccn(C)c5ccc([N+](=O)[O-])cc45)cc3)cc2)cc1`, which growth rescue is on record?
A: 236% (active)

Q: Which growth rescue does the source give for `COc1ccc(C(=O)N(C)CC(O)c2ccccc2)cc1OC1CCN(C(C)=O)CC1` (stereo unspecified) here?
A: 2.54%

Q: With `O=C(/C=C/c1cccc([N+](=O)[O-])c1)OCC(=O)N1CCOCC1` as the compound, how does the growth rescue read?
A: -0.951%

Q: With `COc1cc(C)cc(CN2CCC(Cc3ccccc3)CC2)c1O` as the compound, how does the growth rescue read?
A: 0.509%

Q: With `COc1ccc(CCNC(=O)COC(=O)c2cnc(Cl)c(Cl)c2)cc1` as the compound, how does the growth rescue read?
A: -2.56%

Q: Which growth rescue does the source give for `O=C(Nc1nnc(-c2ccc(Cl)cc2)o1)c1ccccc1Br` here?
A: 92.7% (active)

Q: For `CCNC(=O)N1CCCC(C(=O)c2ccc(-c3ccccc3)cc2)C1` (stereo unspecified), which growth rescue is on record?
A: 173% (active)

Q: Which growth rescue does the source give for `COc1cccc2c(=O)n(CC(=O)N3CCCCCC3)ccc12` here?
A: -0.593%

Q: With `CCn1c(SC)nc(O)c(C(c2ccc(OC)c(O)c2)c2c(O)nc(SC)n(CC)c2=O)c1=O` as the compound, how does the growth rescue read?
A: -0.176%

Q: Which growth rescue does the source give for `COc1cccc(CNC(=O)C2CCCN(S(=O)(=O)N3CC(C)CC(C)C3)C2)c1` (stereo unspecified) here?
A: 0.206%

Q: For `COc1ccccc1/C=N/N1CCN(Cc2ccccc2Cl)CC1`, which growth rescue is on record?
A: -1.43%

Q: With `CCCc1nc2sc3c(c2c(=O)n1NC(=O)CCCl)CCCC3` as the compound, how does the growth rescue read?
A: -0.355%

Q: For `CCc1ccccc1N(CC(=O)N1CCN(c2ccccc2F)CC1)S(C)(=O)=O`, which growth rescue is on record?
A: 0.191%

Q: With `O=C(Cn1c(NCCO)nc2ccccc21)c1ccc(Cl)cc1Cl` as the compound, how does the growth rescue read?
A: 0.311%

Q: With `O=C(O)CCCCOn1ccnc1` as the compound, how does the growth rescue read?
A: -2.14%

Q: Which growth rescue does the source give for `CCOC(=O)c1c(NC(=O)NC(C)(C)C)sc2c1CCN(C)C2` here?
A: -1.54%

Q: Which growth rescue does the source give for `CCn1c(O)c2ccc(C(=O)N=NC(=O)c3cccnc3)cc2c1O` here?
A: -1.24%

Q: Which growth rescue does the source give for `Cc1ccccc1NCC(=O)N/N=C\c1ccc([N+](=O)[O-])s1` here?
A: 406% (active)

Q: With `COc1ccc(OCC(O)CNCCNc2nccc(C(F)(F)F)n2)cc1` (stereo unspecified) as the compound, how does the growth rescue read?
A: 62.4% (active)

Q: For `COc1cc2c(cc1OC)C(C)N(S(=O)(=O)c1cnc(Cl)c(Cl)c1)CC2` (stereo unspecified), which growth rescue is on record?
A: 1.43%

Q: With `CC1=C(C)CC(C(=O)NNC(=O)c2ccccc2O)C(C(=O)O)C1` (stereo unspecified) as the compound, how does the growth rescue read?
A: 1.17%

Q: For `CC1CCCN(CC(O)COCc2ccccc2)C1` (stereo unspecified), which growth rescue is on record?
A: -0.272%

Q: For `CCCCNC(=O)N(O)C1N(/N=C/c2ccc(N(C)C)cc2)C(=S)SC1(C)C` (stereo unspecified), which growth rescue is on record?
A: -1.02%

Q: With `COC(=O)c1nc(NC(=O)c2ccccc2)n[nH]1` as the compound, how does the growth rescue read?
A: -0.423%

Q: For `Cn1nccc1C(=O)N1CCCC(C(=O)c2ccc(Oc3ccccc3)cc2)C1` (stereo unspecified), which growth rescue is on record?
A: 1.09%

Q: For `Cc1ccccc1C(=O)Nc1ccccc1NC(=O)c1ccccc1C`, which growth rescue is on record?
A: -1.3%

Q: Which growth rescue does the source give for `O=C1C2N=NN(CC(=O)N3N=C(c4cccc5ccccc45)CC3c3ccccc3)C2C(=O)N1c1ccccc1` (stereo unspecified) here?
A: -1.21%

Q: With `CN(C)CC1Oc2ccccc2OC1(O)c1ccccc1` (stereo unspecified) as the compound, how does the growth rescue read?
A: 472% (active)

Q: Which growth rescue does the source give for `CCCc1ccc(OCC(=O)NNC(=S)NC(=O)c2ccco2)cc1` here?
A: 58% (active)

Q: With `CCOc1ccccc1NC(=O)C1CCCN(S(=O)(=O)c2ccccc2)C1` (stereo unspecified) as the compound, how does the growth rescue read?
A: 0.502%

Q: Which growth rescue does the source give for `Cc1cc(C)cc(N)c1` here?
A: -0.449%

Q: For `Cc1cc(C)cc(OCC(=O)NNC(=O)c2cc3ccccc3oc2=O)c1`, which growth rescue is on record?
A: -1.97%

Q: With `CCc1cc(C(=O)c2ccc(OC)cc2)c(NC(=O)CN2CCN(C)CC2)s1` as the compound, how does the growth rescue read?
A: -1.5%

Q: For `O=C(NCCC1=CCCCC1)c1ccc(Cl)c([N+](=O)[O-])c1`, which growth rescue is on record?
A: 34.2% (active)

Q: Which growth rescue does the source give for `CCC1CCCCN1C(=O)CSc1nc2c(c(=O)n(C)c(=O)n2C)n1C` (stereo unspecified) here?
A: 17.3%

Q: With `CCC(C)N(C)C1CCN(C(=S)Nc2ccc(OC)cc2)CC1` (stereo unspecified) as the compound, how does the growth rescue read?
A: 0.96%

Q: With `COc1ccc(C2COC(=O)C2=N)c(NC(=O)c2ccccc2)c1` (stereo unspecified) as the compound, how does the growth rescue read?
A: -1.79%

Q: With `Cc1cccc(N2CCN(C(=O)CN(C)S(=O)(=O)c3ccc4c(c3)CCC(=O)N4)CC2)c1C` as the compound, how does the growth rescue read?
A: -1.62%

Q: With `Cn1c(C(=O)OC(C(=O)NC2CCCCC2)c2ccccn2)cc2sccc21` (stereo unspecified) as the compound, how does the growth rescue read?
A: 1.92%

Q: With `Cc1onc(-c2ccccc2)c1C(=O)N=C(N)c1ccc(Cl)cc1` as the compound, how does the growth rescue read?
A: -1%

Q: For `CCCC(C)C(=O)OCC(=O)Nc1c(Br)cc(C)cc1Br` (stereo unspecified), which growth rescue is on record?
A: 1.14%

Q: Which growth rescue does the source give for `CCCCC/C=C/C1=CC(=O)C[C@H](c2ccc(Cl)cc2)C1` here?
A: -0.132%

Q: Which growth rescue does the source give for `O=C(OCC(=O)c1c[nH]c2ccccc12)c1cccc(O)c1` here?
A: -0.5%

Q: For `NC(=O)Cn1nc([N+](=O)[O-])nc1Oc1ccc(Br)cc1`, which growth rescue is on record?
A: 1.81%

Q: Which growth rescue does the source give for `CSCCC(NC(=O)COc1ccccc1)C(=O)OCCOc1ccc(F)cc1` (stereo unspecified) here?
A: -0.578%

Q: With `Cc1cc(NC(=O)CSc2nc(=O)cc(N)n2-c2ccc(F)cc2)no1` as the compound, how does the growth rescue read?
A: -0.428%

Q: With `COc1ccc2[nH]c3c(c2c1)CCN[C@H]3C` as the compound, how does the growth rescue read?
A: -1.47%

Q: With `Cc1ccccc1OCC(=O)Nc1ccc(N2CCN(C(=O)C(C)C)CC2)c(Cl)c1` as the compound, how does the growth rescue read?
A: 48.8% (active)

Q: For `CCC(CC)NC(=O)/C=C/c1cccc([N+](=O)[O-])c1`, which growth rescue is on record?
A: -2.62%

Q: Which growth rescue does the source give for `COc1ccc(C(=O)COC(=O)COc2ccc(C)c(C)c2)cc1` here?
A: 0.0365%

Q: With `CCC1CCCCN1CCNC(=O)c1[nH]c(C)c(C(C)=O)c1C` (stereo unspecified) as the compound, how does the growth rescue read?
A: -0.34%
